Laboratory results taken from PubChem BioAssay (NCI).
Compounds without any hit were thinned out: in the full panel of roughly 83,000, 20% have a hit.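 Single-concentration screen, 48 h exposure, 96-well plates. Endpoint: percent growth. Below 10 = active.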 A number with no mark means an inactive call. The source made the active and inactive calls.

What follows are compounds tested on HL-60(TB) leukemia (assay: NCI-60 one-dose screen, 48 h (100 = growth as untreated, 0 = no growth, -100 = all killed)). Details: 10 µM unless noted.

| Structure (SMILES) | growth |
| --- | --- |
| COC(=O)c1ccc(CSc2nnc(-c3ccncc3)o2)cc1 | 95.5% |
| COc1ccc(N=C2NN=C(c3c[nH]c4ccccc34)CS2)cc1OC | 47% |
| C#CCOc1ccc(C2=NN(C)C3N=C(Cl)c4ncn(C)c4N23)cc1OCC#C (stereo not given) | 98.6% |
| COC(=O)c1cc2c(n1Cc1ccccc1)-c1oncc1CCC2 | 28.9% |
| COc1ccc(OC)c(NC(=O)c2cc3oc4ccccc4c3cc2O)c1 | 121% |
| N[C@H]1CCC[C@@H]1NCCCCN1C(=O)c2cccc3cccc(c23)C1=O | 85.5% |
| O=C(CSc1nnc(-c2ccc(Cl)cc2)o1)Nc1ccc(C(=O)/C=C/c2ccc(Cl)cc2)cc1 | 84.4% |
| c1ccc([C@H]2CN3CCSC3=N2)cc1 | 99.1% |
| COc1cc(-c2nn(-c3cccc(NC(=O)c4ccc(N5CCOCC5)c(C(F)(F)F)c4)c3)cc2-c2ccncc2)ccc1Cl | -8.08% (active) |
| CCCCCN(CCCCC)CCCCCCCCN1CCCc2ccccc21 | -14.2% (active) |
| CCn1cc(/C=C2\Oc3cc(OCC#N)ccc3C2=O)c2cc(OC)ccc21 | -31% (active) |
| C#CC#CC#CC#CC#CC#CC#CC#CC[C@H]1OC[C@@H](COC(=O)O[C@@H](C(=O)O[C@H]2C[C@@]3(O)[C@@H](OC(=O)c4ccccc4)[C@@H]4[C@]5(OC(C)=O)CO[C@@H]5C[C@H](O)[C@@]4(C)C(=O)[C@H](OC(C)=O)C(=C2C)C3(C)C)[C@@H](NC(=O)c2ccccc2)c2ccccc2)O1 | 6.5% (active) |
| S=c1nc(-c2ccccn2)c(-c2ccccn2)n[nH]1 | 92.8% |
| S=C1CC(=S)NC(=S)N1 | 131% |
| CC[C@]12C=CCN3CC[C@@]4(c5ccc(OC)cc5N(C)[C@H]4[C@@](O)(C(=O)OC)[C@@H]1OC(=O)CCC(=O)N[C@@H](Cc1c[nH]c4ccccc14)C(=O)OC)[C@@H]32 | -5.33% (active) |
| Fc1ccc2[nH]cc(-c3nc(-c4ccsc4)cs3)c2c1 | 99.3% |
| CCOC(=O)C1OC1(c1ccccc1)c1ccccc1 (stereo not given) | 89.4% |
| O=C1OCc2cccc3cccc1c23 | 84.9% |
| Cc1[nH]c(C(=O)Nc2nc3ccc(NC(=O)CCN)cc3s2)c(Cl)c1Cl | 83.8% |
| C=C1C(=O)O[C@H]2[C@H]1CC/C(COC(=O)C(C)c1ccc(CC(C)C)cc1)=C\CC[C@@]1(C)O[C@@H]21 (stereo not given in full) | -9.46% (active) |

| Structure (SMILES) | growth |
| --- | --- |
| O=C(Nc1cccc(-n2ccc3c(NC(=O)c4ccccc4)ncnc32)c1)Nc1ccc(Cl)c(C(F)(F)F)c1 | -1.92% (active) |
| O=C1/C(=C\c2ccco2)SC(=S)N1CCc1ccc(O)cc1 | 76.3% |
| O=C(CCC(=O)c1nc2ncccc2[nH]1)NN1C(=O)CSC1c1ccc(Cl)cc1 (stereo not given) | 99.6% |
| O=C(Nc1nc(-c2ccc(Cl)cc2)nc2c1sc(=S)n2-c1ccccc1)C(F)(F)F | 69.2% |
| COc1ccc(C2CC(c3cnccn3)=NN2)cc1OC (stereo not given) | 46.5% |
| COc1cc(OC)cc(N2CCN(C(=O)Nc3nc4cc(F)ccc4nc3OC)CC2)c1 | -17% (active) |
| C=C1C(=O)O[C@H]2[C@H]1CC/C(COC(=O)/C=C\C(=O)O)=C\CC[C@@]1(C)O[C@@H]21 | 105% |
| CCOC(=O)CC1CSC(Nc2ccccc2)=N1 (stereo not given) | 102% |
| COc1cc(/C=C/C(=O)N2c3ccccc3CC2C)c(OC)c2c1OCO2 (stereo not given) | 91.7% |
| CCCCCCCCCCCCCCCCCCOc1ccccc1CC(=O)OCC[N+](C)(C)C | -38% (active) |
| COc1ccc(S(=O)(=O)Nc2cc(/C=C\c3cc(OC)c(OC)c(OC)c3)ccc2OC)cc1 | -31.6% (active) |
| O=C1NC(=C(Cl)Cl)/C(=N/S(=O)(=O)N2CCCCC2)N1 | -70.3% (active) |
| CN(C)CCCNc1nc2ccccc2c2c(=O)c3cc(F)ccc3sc12 | -43.5% (active) |
| N/C(=N\O)c1cn(C2OC(CO)C(O)C2O)c2ncnc(N)c12 (stereo not given) | -43.5% (active) |
| NC(=O)c1c(NC(=O)c2ccccn2)sc2c1CCC(=O)C2 | -0.0087% (active) |
| COc1cccc(-c2nc(-c3ccc(N)cc3)co2)c1 | 52.9% |
| CCOC(=O)c1c2c(c(C)n1Cc1ccccc1)-c1nc(N)ncc1CC2 | 96.2% |
| COc1ccc(-c2nc3sccn3c2/C=C/C(=O)c2cc(OC)c(OC)c(OC)c2)cc1OC | 6.14% (active) |
| N#Cc1ccc(C(=O)CSc2nccc(Nc3ccc(C(=O)O)cc3)n2)cc1 | 99.5% |
| CCN(CC)CCNc1nc2ccccc2c2c(=O)c3cc(Cl)ccc3sc12 | 78.1% |
